This is a sample that favours compounds with a hit; in the whole collection about 19% have one here.
TDP1 inh – TDP1 (human) enzyme inhibition | Q9NUW8 | recombinant TDP1, AlphaScreen DNA substrate cleavage | Potency, µM (highest dose often 130 µM), for the others: at the top dose activity change, negative = inhibition, most hits filed as inhibitors | 0.28% of 350,000 active | AID 485290; note: potency is the fitted concentration of half-maximal effect; % is set by controls: 0 for no effect and ±100 for the full control effect; nearly all actives have a fitted effect of over 40% in size
Target sequence (Q9NUW8 whole entry, looked up): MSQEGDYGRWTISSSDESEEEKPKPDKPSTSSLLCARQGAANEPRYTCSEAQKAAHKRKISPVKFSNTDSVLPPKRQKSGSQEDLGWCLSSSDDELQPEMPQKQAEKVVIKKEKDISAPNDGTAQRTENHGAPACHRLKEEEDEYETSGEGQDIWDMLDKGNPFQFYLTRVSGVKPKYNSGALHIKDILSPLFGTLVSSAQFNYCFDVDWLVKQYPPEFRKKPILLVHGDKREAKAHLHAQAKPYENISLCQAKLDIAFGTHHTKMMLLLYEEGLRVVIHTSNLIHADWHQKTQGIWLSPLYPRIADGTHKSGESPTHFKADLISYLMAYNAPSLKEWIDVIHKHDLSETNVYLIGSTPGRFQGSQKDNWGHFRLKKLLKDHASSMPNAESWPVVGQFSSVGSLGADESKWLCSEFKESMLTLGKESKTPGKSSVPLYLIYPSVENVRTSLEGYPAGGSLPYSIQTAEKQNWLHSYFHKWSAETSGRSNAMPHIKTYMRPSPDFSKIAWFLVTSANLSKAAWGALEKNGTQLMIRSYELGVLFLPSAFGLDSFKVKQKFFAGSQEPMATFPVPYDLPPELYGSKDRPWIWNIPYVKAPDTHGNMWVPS
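AlphaScreen read-out: signal falls as enzyme removes the 3' tyrosine-FITC from a 5'-biotinylated DNA oligo (15 nM, 5 min, RT). Enzyme was E. coli-made recombinant Tdp1 at 1 nM, exposed to compound for 15 min beforehand; beads 10 ug/ml, 10 min.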
DT40 TDP1 CPT – DT40-hTDP1 cell growth loss with CPT; chicken DT40 Tdp1-/-;hTDP1 cells + 20 nM CPT, ATP luminescence, 48 h; 12% of 420,000 active; Potency, µM (top dose mostly 46.2 µM), for inactives: at the highest dose activity change, negative = growth inhibition, actives largely listed as inhibitors; note: potency is the fitted concentration of half-maximal effect; % is set by controls: 0 for no effect and ±100 for the full control effect; nearly all actives have a fitted effect of over 55% in size
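Chicken DT40 Tdp1-/- cells complemented with human TDP1, 400 cells/well, exposed to compounds plus 20 nM camptothecin for at least 48 h at 37 C; viability read as ATP content by CellTiter-Glo luminescence.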
TGFb SMAD3 inh – inhibitors of TGF-b signaling. HepG2 CAGA-GFP TGF-b/SMAD3 reporter, GFP fluorescence, 18 h; TGF-beta stimulated, 500 pg/mL final. Potency, µM (titrated, usually from 46.1 µM), without a hit: at the top dose activity, negative = inhibition, usual class: inhibitors. 1.2% of 410,000 active; note: potency is the fitted concentration of half-maximal effect; % is set by controls: 0 for no effect and ±100 for the full control effect; nearly all actives have a fitted effect of over 65% in size
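Inhibition was scored as loss of TGF-beta-induced (500 pg/mL final, 18 hours, 37 degrees C) GFP in HEPG2 cells carrying a CAGA-GFP reporter, in DMEM with 1% FBS. Well GFP was summed per cell; Activity was normalised to unstimulated and stimulated DMSO wells, then concentration-response fitting.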
HepG2 viability – counter-screen for TGF-b inhibitors: cytotoxicity in HepG2 cells; HepG2 CAGA-GFP viability, ATP luminescence, 18 h; Potency, µM (doses to about 46.1 µM), for the others: at the highest dose activity change, negative = cytotoxicity, most hits filed as cytotoxic; 0.76% of 410,000 active; note: potency is the fitted concentration of half-maximal effect
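CellTiter-Glo luminescence gave cytotoxicity after 18 hours at 37 degrees C. The cells were HepG2 CAGA-GFP in 1% FBS DMEM, stimulated with 500 pg/mL TGF-beta after compound addition. %Activity was normalised to no-cell wells (complete cell-killing) and DMSO (no toxicity), and curves were fitted and classified.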
TDP1 cell noCPT – qHTS for Inhibitors of human tyrosyl-DNA phosphodiesterase 1 (TDP1): qHTS in cells in absence of CPT; 15% of 420,000 active; DT40 Tdp1-/- hTDP1 cells, no CPT, ATP luminescence, 48 h; Potency, µM (series often up to 46.2 µM), inactives show top-dose activity change, negative = growth inhibition, most hits filed as inhibitors; note: potency is the fitted concentration of half-maximal effect; % is set by controls: 0 for no effect and ±100 for the full control effect; nearly all actives have a fitted effect of over 55% in size
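Chicken DT40 Tdp1-/- cells complemented with human TDP1, screened without camptothecin (DMSO vehicle only), 400 cells/well. Compounds pin-transferred, cells incubated at 37 °C for at least 48 hr. Growth read as ATP-dependent luminescence (CellTiter-Glo, 30 min at RT).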
IL1B secr inh – blocks inflammasome-driven IL-1 beta release; THP-1 LPS/ATP IL-1B secretion, AlphaLISA, 16 h; active compounds read low; activity change, % at 57.5 µM; 4.7% of 360,000 active; in the data active = activity change below about -50%; inconclusive = mostly about -30% to -49%; note: % is set by controls: 0 for no effect and ±100 for the full control effect
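THP-1 cells pretreated 1 hr with compounds (up to 57.5 uM final), then stimulated with LPS (250 ng/mL final) plus ATP (1.25 mM final); secreted IL-1B measured by AlphaLISA after 16 hr, decreased signal indicating inhibition.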
Numbers without * were called inactive; [ ] = dose if it differs, or a comment. Unless noted, calls come from the whole dose curve; as a rule, active = well fitted curve in the direction sought with a large enough effect; inconclusive = small, poorly fitted or top-dose-only effect, or another doubt; inactive = no such curve, though single readings can be large; an effect the other way counts as inactive or inconclusive.

How did CN1CC2=Cc3ccccc3OC23Oc2ccccc2C=C3C1 do in these assays?
TDP1 inh: 7.3%; DT40 TDP1 CPT: inconclusive; TGFb SMAD3 inh: inconclusive; HepG2 viability: -86.1%; TDP1 cell noCPT: inconclusive; IL1B secr inh: -116.7*

Results for CCOc1ccc(CNC(=O)c2cc3oc4ccccc4c3n2C)cc1 ?
TDP1 inh: 0.0%; DT40 TDP1 CPT: inconclusive; TGFb SMAD3 inh: -18.7%; HepG2 viability: -17.7%; TDP1 cell noCPT: inconclusive; IL1B secr inh: inconclusive

How did COc1ccccc1C(=O)NNC(=O)c1cc2ccccc2cc1O do in these assays?
DT40 TDP1 CPT: 13µM*; TGFb SMAD3 inh: -20.1%; HepG2 viability: -26.9%; TDP1 cell noCPT: 18.4µM*; IL1B secr inh: 78.9

How did CC(C)(C)C(=O)Nc1ccc(C(=O)N/N=C/c2ccccc2OC(=O)c2ccc(Cl)cc2)cc1 do in these assays?
TDP1 inh: 2.7%; DT40 TDP1 CPT: 5.17µM*; TGFb SMAD3 inh: inconclusive; HepG2 viability: -6.4%; TDP1 cell noCPT: 4.61µM*; IL1B secr inh: 2.8

Results for O=C(CN1CCOCC1)Nc1nc(-c2ccccc2Cl)cs1 ?
DT40 TDP1 CPT: -7.8%; TGFb SMAD3 inh: -15.2%; HepG2 viability: -14.6%; TDP1 cell noCPT: -8.3%; IL1B secr inh: -28.8

What do the screens show for `COC(=O)Cc1ccc(NC(=S)NN2CCOCC2)cc1`?
TDP1 inh: 0.0%; DT40 TDP1 CPT: 6.9%; TGFb SMAD3 inh: -9.6%; HepG2 viability: 3.3%; TDP1 cell noCPT: 4.0%; IL1B secr inh: 10.0

What do the screens show for `COC(=O)c1ccc(COc2ccccc2/C=C(\C#N)C(=O)Nc2ccc(C)cc2)cc1`?
TDP1 inh: -2.3%; DT40 TDP1 CPT: 6.51µM*; TGFb SMAD3 inh: 18.7%; HepG2 viability: -2.5%; TDP1 cell noCPT: 5.17µM*; IL1B secr inh: 11.7

What do the screens show for `Cc1noc(C)c1CSCC(=O)Nc1nc2ccc(S(C)(=O)=O)cc2s1`?
TDP1 inh: -14.4%; DT40 TDP1 CPT: inconclusive; TGFb SMAD3 inh: 10.9%; HepG2 viability: -8.0%; TDP1 cell noCPT: -17.7%; IL1B secr inh: 17.6

What do the screens show for `CN1C=Nc2c(ncn2C2CCC(CO)O2)C1O` (centres undefined)?
DT40 TDP1 CPT: -22.9%; TDP1 cell noCPT: -11.6%; IL1B secr inh: 16.0

How did Cc1cc(C)c2cc(C(=O)N3CCN(c4ncccc4C(F)(F)F)CC3)[nH]c2c1 do in these assays?
DT40 TDP1 CPT: inconclusive; TGFb SMAD3 inh: 0.0%; HepG2 viability: -6.4%; TDP1 cell noCPT: 14.6µM*; IL1B secr inh: -20.4

How did O=C1c2cccc3cccc(c23)C(=O)N1OS(=O)(=O)c1ccc(Cl)cc1 do in these assays?
TDP1 inh: 2.7%; DT40 TDP1 CPT: inconclusive; TGFb SMAD3 inh: 11.6%; HepG2 viability: -4.5%; TDP1 cell noCPT: 18.4µM*; IL1B secr inh: -1.3

How did O=C1N[C@H](Cc2ccccc2)COC(=O)[C@H](Cc2ccc(F)cc2)CC/C=C/C[C@@H]1CC(=O)N(CCO)Cc1ccccc1 do in these assays?
TDP1 inh: 0.7%; DT40 TDP1 CPT: 10.3µM*; TGFb SMAD3 inh: inconclusive; HepG2 viability: -24.2%; TDP1 cell noCPT: inconclusive; IL1B secr inh: -54.8*

What do the screens show for `COC(=O)c1ccc(NC(=O)c2nc(S(=O)(=O)Cc3cccc(C)c3)ncc2Cl)cc1`?
TDP1 inh: 0.0%; DT40 TDP1 CPT: 0.581µM*; TGFb SMAD3 inh: inconclusive; HepG2 viability: 22.4µM*; TDP1 cell noCPT: 0.517µM*; IL1B secr inh: -102.8*

What do the screens show for `Cc1cc(C)n(-c2nc3sc4c(c3c(=O)[nH]2)CCCC4)n1`?
TDP1 inh: 3.0%

What do the screens show for `COc1ccc(-c2ccc(=O)n(CC(=O)NCCc3ccccc3)n2)cc1`?
TDP1 inh: 2.8%; DT40 TDP1 CPT: 8.1%; TGFb SMAD3 inh: 2.1%; HepG2 viability: -0.6%; TDP1 cell noCPT: -2.1%

How did COc1ccccc1NC(=O)N1CCN(c2nnc(C)c3c(C)n(-c4ccccc4)nc23)CC1 do in these assays?
TDP1 inh: 4.7%; DT40 TDP1 CPT: inconclusive; TGFb SMAD3 inh: 0.0%; HepG2 viability: -45.9%; TDP1 cell noCPT: inconclusive

How did O=C(Nc1cccc(-c2nnc(-c3ccccc3)o2)c1)c1ccc(Br)o1 do in these assays?
TDP1 inh: 2.3%; DT40 TDP1 CPT: 18.4µM*; TGFb SMAD3 inh: inconclusive; HepG2 viability: -45.2%; TDP1 cell noCPT: inconclusive; IL1B secr inh: -24.4

What do the screens show for `Cc1cccc(N=C2C(=O)Nc3c(Cl)cccc32)c1`?
TDP1 inh: 5.6%; DT40 TDP1 CPT: inconclusive; TGFb SMAD3 inh: inconclusive; HepG2 viability: -53.7%; TDP1 cell noCPT: 29.1µM*; IL1B secr inh: 19.2

What do the screens show for `CCCC(=O)N1CC(=O)Nc2ccc(Cl)cc2C1c1ccccc1` (centres undefined)?
TDP1 inh: 0.0%; DT40 TDP1 CPT: inconclusive; TGFb SMAD3 inh: -2.6%; HepG2 viability: -13.3%; TDP1 cell noCPT: inconclusive

How did CC(Nc1nc(N2CCNCC2)nc2ccccc12)c1ccccc1 (centres undefined) do in these assays?
TDP1 inh: 5.1%; DT40 TDP1 CPT: 4.11µM*; TGFb SMAD3 inh: inconclusive; HepG2 viability: -31.5%; TDP1 cell noCPT: 5.17µM*; IL1B secr inh: -103.7*

What do the screens show for `O=C(NC1CCCC1)C1C(c2ccccc2)=Nc2ccccc2N1C(=O)c1ccc(C(F)(F)F)cc1` (centres undefined)?
DT40 TDP1 CPT: 16.1%; TDP1 cell noCPT: 10.8%; IL1B secr inh: 17.5

What do the screens show for `O=S(=O)(NCCC1=CCCCC1)c1cccc(Br)c1`?
TDP1 inh: -4.4%; DT40 TDP1 CPT: inconclusive; TGFb SMAD3 inh: inconclusive; HepG2 viability: -27.7%; TDP1 cell noCPT: 18.4µM*; IL1B secr inh: 2.4

How did Cc1ccc(NC(=O)COc2ccc3oc4c(c3c2)CCCC4)c(C)c1 do in these assays?
DT40 TDP1 CPT: inconclusive; TGFb SMAD3 inh: 1.0%; HepG2 viability: -10.0%; TDP1 cell noCPT: inconclusive

Results for Cc1c(C(=O)NCc2ccc3c(c2)OCCO3)sc(=O)n1Cc1ccccc1C#N ?
DT40 TDP1 CPT: inconclusive; TGFb SMAD3 inh: 0.8%; HepG2 viability: 4.5%; TDP1 cell noCPT: 16.4µM*; IL1B secr inh: -15.0

Source: PubChem (National Center for Advancing Translational Sciences (NCATS))
